Results from the supplement of paper PMC10849652.
Of roughly 7,900 targets only a part is listed; those with a hit were picked by preference. About 0.6% of all pairs of compound and target were hits.

Columns and labels:
Experiment in all cases: log2 fold change, soluble protein after heating vs DMSO (PISA); higher = thermal stabilisation; K562 cells, 10 uM, 30 min; active = over 0.2 and 3.5 SD of the protein, either way, in both replicates (recomputed)
bafetinib = compound: Cc1ccc(NC(=O)c2ccc(CN3CC[C@H](N(C)C)C3)c(C(F)(F)F)c2)cc1Nc1nccc(-c2cncnc2)n1 [bafetinib]
Procedure, shortened: (§1)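 K562 cells at 2×10^6 cells/mL were given 10 μM compound for 30 min. Aliquots then went through 3 min of heating across 48°C-58°C, were pooled, and were extracted in PBS with 0.5% NP-40 at 4°C, and the supernatant after 21,000xg for 90 min was quantified by TMTpro 16plex LC-MS/MS with channel sums equalised. Thermal stability relative to control samples, from duplicates, is given as log2 fold change.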

[1] = compound: Cc1cccc(CC(=O)N2CCc3c2ccc(-c2cn(C)c4ncnc(N)c24)c3F)n1
Procedure, shortened: as §1

nilotinib = compound: Cc1cn(-c2cc(NC(=O)c3ccc(C)c(Nc4nccc(-c5cccnc5)n4)c3)cc(C(F)(F)F)c2)cn1 [nilotinib]
Procedure, shortened: as §1

[2] = compound: Cc1nc(Nc2n[nH]c3c2CN(C(=O)N[C@H](CN(C)C)c2ccccc2)C3(C)C)c2sccc2n1
Procedure, shortened: as §1

dasatinib = compound: Cc1nc(Nc2ncc(C(=O)Nc3c(C)cccc3Cl)s2)cc(N2CCN(CCO)CC2)n1 [dasatinib]
Procedure, shortened: as §1

[3] = compound: Cc1ncc(-c2ccnc(Nc3ccc(S(C)(=O)=O)cc3)n2)n1C(C)C
Procedure, shortened: as §1

[4] = compound: Cn1cc(-c2ccc3c(c2)CCN3C(=O)Cc2cccc(C(F)(F)F)c2)c2c(N)ncnc21
Procedure, shortened: as §1

[5] = compound: Cn1cc(-c2ccc3nnc(C(F)(F)c4ccc5ncccc5c4)n3n2)cn1
Procedure, shortened: as §1

tipifarnib = compound: Cn1cncc1[C@@](N)(c1ccc(Cl)cc1)c1ccc2c(c1)c(-c1cccc(Cl)c1)cc(=O)n2C [tipifarnib]
Procedure, shortened: as §1

mubritinib = compound: FC(F)(F)c1ccc(/C=C/c2nc(COc3ccc(CCCCn4ccnn4)cc3)co2)cc1 [mubritinib]
Procedure, shortened: as §1

[6] = compound: NC(=O)Nc1cc(-c2cccc(F)c2)sc1C(=O)N[C@H]1CCCNC1
Procedure, shortened: as §1

[7] = compound: NC(=O)c1cnc(N[C@@H]2CCCC[C@@H]2N)nc1Nc1cccc(-n2nccn2)c1
Procedure, shortened: as §1

[8] = compound: NC1(c2ccc(-c3nc4ccn5c(=O)[nH]nc5c4cc3-c3ccccc3)cc2)CCC1
Procedure, shortened: as §1

[9] = compound: NCC(=O)Nc1ccc(-n2nc(C(F)(F)F)cc2-c2ccc3c(ccc4ccccc43)c2)cc1
Procedure, shortened: as §1

entinostat = compound: Nc1ccccc1NC(=O)c1ccc(CNC(=O)OCc2cccnc2)cc1 [entinostat]
Procedure, shortened: as §1

vorinostat = compound: O=C(CCCCCCC(=O)Nc1ccccc1)NO [vorinostat]
Procedure, shortened: as §1

citarinostat = compound: O=C(CCCCCCNC(=O)c1cnc(N(c2ccccc2)c2ccccc2Cl)nc1)NO [citarinostat]
Procedure, shortened: as §1

silmitasertib = compound: O=C(O)c1ccc2c(c1)nc(Nc1cccc(Cl)c1)c1ccncc12 [silmitasertib]
Procedure, shortened: as §1

[10] = compound: O=C1NC(=O)C(c2cnc3ccccn23)=C1c1cn2c3c(cc(F)cc13)CN(C(=O)N1CCCCC1)CC2
Procedure, shortened: as §1

[11] = compound: c1cc(OCCN2CCCCC2)cc(-c2n[nH]c3ccc(-c4nnc[nH]4)cc23)c1
Procedure, shortened: as §1

Chain of UniProt A5PLN9 (A5PLN9 whole entry, looked up): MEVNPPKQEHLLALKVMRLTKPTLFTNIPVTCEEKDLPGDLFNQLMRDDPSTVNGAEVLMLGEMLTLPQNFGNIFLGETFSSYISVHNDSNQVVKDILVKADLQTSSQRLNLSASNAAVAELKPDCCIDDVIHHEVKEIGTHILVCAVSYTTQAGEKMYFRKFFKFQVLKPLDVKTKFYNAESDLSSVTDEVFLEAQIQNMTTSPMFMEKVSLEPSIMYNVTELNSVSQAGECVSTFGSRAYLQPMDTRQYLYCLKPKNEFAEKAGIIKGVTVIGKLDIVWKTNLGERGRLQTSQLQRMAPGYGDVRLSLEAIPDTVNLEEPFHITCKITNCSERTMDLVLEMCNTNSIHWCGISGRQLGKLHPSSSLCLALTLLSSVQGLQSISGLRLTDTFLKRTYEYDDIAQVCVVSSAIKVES
Chain of UniProt Q9H3M7 (Q9H3M7 whole entry, looked up): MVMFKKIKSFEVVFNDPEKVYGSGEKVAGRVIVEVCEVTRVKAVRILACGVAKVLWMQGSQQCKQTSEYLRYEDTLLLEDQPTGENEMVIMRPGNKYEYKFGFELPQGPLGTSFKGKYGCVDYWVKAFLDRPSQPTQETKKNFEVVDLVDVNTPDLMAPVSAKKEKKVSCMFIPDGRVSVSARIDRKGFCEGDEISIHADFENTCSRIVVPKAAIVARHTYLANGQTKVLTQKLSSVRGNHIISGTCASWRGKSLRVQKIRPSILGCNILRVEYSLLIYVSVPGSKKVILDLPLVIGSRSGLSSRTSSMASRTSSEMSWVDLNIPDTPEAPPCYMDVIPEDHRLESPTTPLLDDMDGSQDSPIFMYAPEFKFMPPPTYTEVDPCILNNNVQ
Chain of UniProt Q9BUB7 (Q9BUB7 whole entry, looked up): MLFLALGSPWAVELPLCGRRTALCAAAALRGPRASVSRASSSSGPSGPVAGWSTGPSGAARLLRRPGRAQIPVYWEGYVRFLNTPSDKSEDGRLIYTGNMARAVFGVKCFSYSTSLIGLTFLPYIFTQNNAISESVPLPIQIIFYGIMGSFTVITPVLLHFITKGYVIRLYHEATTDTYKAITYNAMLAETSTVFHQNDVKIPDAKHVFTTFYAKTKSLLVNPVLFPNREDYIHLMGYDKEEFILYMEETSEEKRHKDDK
Chain of UniProt Q9NP79 (Q9NP79 whole entry, looked up): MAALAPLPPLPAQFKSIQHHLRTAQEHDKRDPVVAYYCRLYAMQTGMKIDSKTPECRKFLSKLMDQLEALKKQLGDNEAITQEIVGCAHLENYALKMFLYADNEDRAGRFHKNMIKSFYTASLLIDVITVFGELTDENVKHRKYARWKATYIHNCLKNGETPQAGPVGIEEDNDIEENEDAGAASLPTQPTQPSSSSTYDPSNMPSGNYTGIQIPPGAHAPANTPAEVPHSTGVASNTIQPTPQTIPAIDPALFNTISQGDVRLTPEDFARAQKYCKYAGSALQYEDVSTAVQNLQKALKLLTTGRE
Chain of UniProt Q9UHP3 (Q9UHP3 whole entry, looked up): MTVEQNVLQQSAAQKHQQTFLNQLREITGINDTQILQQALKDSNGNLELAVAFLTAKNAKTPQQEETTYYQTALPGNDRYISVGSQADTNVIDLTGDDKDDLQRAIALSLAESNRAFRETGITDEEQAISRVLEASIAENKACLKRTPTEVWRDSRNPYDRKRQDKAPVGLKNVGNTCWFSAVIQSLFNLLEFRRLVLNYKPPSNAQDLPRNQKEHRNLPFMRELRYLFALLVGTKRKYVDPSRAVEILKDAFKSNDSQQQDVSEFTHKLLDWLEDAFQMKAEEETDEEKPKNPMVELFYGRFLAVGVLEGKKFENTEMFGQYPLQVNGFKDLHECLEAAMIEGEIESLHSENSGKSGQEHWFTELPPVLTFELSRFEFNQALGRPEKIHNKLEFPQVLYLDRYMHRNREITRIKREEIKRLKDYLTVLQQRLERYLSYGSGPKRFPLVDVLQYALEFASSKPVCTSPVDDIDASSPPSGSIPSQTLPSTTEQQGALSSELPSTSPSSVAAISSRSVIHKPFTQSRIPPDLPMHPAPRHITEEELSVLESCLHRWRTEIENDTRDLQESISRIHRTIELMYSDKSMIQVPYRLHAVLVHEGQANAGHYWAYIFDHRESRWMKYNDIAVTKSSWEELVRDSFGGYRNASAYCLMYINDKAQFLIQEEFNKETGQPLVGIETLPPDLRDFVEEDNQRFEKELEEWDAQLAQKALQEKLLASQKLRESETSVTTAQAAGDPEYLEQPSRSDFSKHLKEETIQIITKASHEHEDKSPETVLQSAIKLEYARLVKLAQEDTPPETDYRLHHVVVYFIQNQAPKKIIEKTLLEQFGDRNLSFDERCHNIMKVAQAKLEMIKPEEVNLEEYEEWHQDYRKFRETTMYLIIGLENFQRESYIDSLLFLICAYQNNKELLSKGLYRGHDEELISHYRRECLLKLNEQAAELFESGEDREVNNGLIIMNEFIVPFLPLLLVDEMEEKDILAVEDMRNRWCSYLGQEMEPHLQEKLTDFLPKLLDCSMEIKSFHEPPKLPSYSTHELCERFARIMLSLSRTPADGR
Chain of UniProt Q96LJ8 (Q96LJ8 whole entry, looked up): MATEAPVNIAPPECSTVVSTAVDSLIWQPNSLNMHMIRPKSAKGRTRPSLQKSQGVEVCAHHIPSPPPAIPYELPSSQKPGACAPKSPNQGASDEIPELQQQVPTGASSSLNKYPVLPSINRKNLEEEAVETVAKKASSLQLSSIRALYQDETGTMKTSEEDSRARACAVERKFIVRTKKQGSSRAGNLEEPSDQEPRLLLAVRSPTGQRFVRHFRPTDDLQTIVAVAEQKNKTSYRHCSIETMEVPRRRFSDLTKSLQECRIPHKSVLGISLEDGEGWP
Chain of UniProt Q96HV5 (Q96HV5 whole entry, looked up): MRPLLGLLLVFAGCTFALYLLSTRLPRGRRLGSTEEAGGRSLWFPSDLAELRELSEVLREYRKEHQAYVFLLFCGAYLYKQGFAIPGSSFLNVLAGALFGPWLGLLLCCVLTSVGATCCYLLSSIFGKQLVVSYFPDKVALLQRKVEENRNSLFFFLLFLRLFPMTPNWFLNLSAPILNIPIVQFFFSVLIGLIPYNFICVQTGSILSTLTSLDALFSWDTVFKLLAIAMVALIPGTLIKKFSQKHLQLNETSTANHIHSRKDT
Chain of UniProt Q7Z392 (Q7Z392 whole entry, looked up): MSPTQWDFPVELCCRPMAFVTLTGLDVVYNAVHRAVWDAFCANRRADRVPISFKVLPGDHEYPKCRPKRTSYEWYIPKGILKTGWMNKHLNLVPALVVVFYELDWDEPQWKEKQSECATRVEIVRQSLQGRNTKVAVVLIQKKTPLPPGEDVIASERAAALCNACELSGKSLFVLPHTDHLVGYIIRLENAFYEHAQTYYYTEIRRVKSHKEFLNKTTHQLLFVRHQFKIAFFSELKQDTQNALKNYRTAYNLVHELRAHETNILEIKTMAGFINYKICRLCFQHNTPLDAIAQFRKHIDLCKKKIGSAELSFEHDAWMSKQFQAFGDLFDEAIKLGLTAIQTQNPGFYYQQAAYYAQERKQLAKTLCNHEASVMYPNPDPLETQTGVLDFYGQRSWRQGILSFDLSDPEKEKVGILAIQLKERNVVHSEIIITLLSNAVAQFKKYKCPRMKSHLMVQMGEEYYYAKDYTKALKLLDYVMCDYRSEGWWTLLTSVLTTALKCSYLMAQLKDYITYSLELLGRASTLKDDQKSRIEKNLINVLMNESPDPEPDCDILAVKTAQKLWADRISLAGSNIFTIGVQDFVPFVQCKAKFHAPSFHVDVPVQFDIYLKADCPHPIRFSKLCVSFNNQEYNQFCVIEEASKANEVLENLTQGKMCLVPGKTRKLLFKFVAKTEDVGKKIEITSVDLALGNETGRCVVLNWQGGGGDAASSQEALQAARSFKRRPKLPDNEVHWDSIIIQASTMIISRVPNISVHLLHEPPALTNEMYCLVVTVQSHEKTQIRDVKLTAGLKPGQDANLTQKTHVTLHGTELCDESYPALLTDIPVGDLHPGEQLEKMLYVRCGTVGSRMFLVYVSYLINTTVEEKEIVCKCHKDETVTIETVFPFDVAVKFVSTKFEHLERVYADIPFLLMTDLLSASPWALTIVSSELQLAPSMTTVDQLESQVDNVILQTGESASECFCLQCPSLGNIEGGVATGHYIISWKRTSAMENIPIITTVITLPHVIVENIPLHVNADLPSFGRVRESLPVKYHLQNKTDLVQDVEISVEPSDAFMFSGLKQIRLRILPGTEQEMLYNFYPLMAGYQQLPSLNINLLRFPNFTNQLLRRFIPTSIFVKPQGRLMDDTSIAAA
Chain of UniProt Q9H4I3 (Q9H4I3 whole entry, looked up): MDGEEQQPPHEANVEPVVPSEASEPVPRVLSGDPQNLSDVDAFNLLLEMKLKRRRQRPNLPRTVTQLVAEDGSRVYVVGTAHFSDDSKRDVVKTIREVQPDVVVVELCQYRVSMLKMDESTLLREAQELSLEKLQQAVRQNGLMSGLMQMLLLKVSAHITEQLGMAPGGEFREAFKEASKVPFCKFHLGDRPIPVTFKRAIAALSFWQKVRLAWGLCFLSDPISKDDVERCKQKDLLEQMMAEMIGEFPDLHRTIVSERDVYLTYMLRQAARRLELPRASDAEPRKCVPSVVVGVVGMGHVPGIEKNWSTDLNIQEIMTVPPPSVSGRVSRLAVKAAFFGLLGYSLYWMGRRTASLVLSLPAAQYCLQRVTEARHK
Chain of UniProt P51809 (P51809 whole entry, looked up): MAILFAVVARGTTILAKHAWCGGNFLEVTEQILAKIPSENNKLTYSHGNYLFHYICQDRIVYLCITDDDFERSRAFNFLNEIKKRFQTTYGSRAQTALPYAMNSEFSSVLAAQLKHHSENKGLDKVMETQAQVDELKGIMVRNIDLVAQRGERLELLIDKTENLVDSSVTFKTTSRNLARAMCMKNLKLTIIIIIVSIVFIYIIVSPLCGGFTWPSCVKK

| Target | log2 fold change (bafetinib) | log2 fold change [1] | log2 fold change (nilotinib) | log2 fold change [2] | log2 fold change (dasatinib) | log2 fold change [3] | log2 fold change [4] | log2 fold change [5] | log2 fold change (tipifarnib) | log2 fold change (mubritinib) | log2 fold change [6] | log2 fold change [7] | log2 fold change [8] | log2 fold change [9] | log2 fold change (entinostat) | log2 fold change (vorinostat) | log2 fold change (citarinostat) | log2 fold change (silmitasertib) | log2 fold change [10] | log2 fold change [11] |
| --- | --- | --- | --- | --- | --- | --- | --- | --- | --- | --- | --- | --- | --- | --- | --- | --- | --- | --- | --- | --- |
| TMEM70 (UniProt Q9BUB7) | -0.141 (inactive) | 0.026 (inactive) | 0.028 (inactive) | -0.003 (inactive) | -0.094 (inactive) | 0.018 (inactive) | 0.06 (inactive) | 0.023 (inactive) | -0.02 (inactive) | 0.017 (inactive) | -0.058 (inactive) | -0.125 (inactive) | -0.162 (inactive) | -0.137 (inactive) | 0.005 (inactive) | 0.031 (inactive) | 0.047 (inactive) | 0.019 (inactive) | -0.045 (inactive) | -0.003 (inactive) |
| UBC (UniProt P0CG48) | 0.055 (inactive) | -0.156 (inactive) | 0.116 (inactive) | 0.013 (inactive) | 0.02 (inactive) | -0.025 (inactive) | 0.003 (inactive) | 0.07 (inactive) | -0.051 (inactive) | 0.005 (inactive) | -0.003 (inactive) | -0.022 (inactive) | 0.214 (inactive) | 0.01 (inactive) | -0.023 (inactive) | -0.11 (inactive) | -0.13 (inactive) | -0.076 (inactive) | -0.117 (inactive) | -0.068 (inactive) |
| TNPO2 (UniProt O14787) | -0.004 (inactive) | 0.129 (inactive) | -0.122 (inactive) | -0.111 (inactive) | -0.173 (inactive) | -0.087 (inactive) | -0.076 (inactive) | -0.011 (inactive) | -0.011 (inactive) | 0.043 (inactive) | 0.015 (inactive) | -0.174 (inactive) | -0.268 (inactive) | -0.054 (inactive) | 0.064 (inactive) | -0.008 (inactive) | 0.047 (inactive) | 0.059 (inactive) | -0.04 (inactive) | -0.124 (inactive) |
| VTA1 (UniProt Q9NP79) | -0.035 (inactive) | 0.081 (inactive) | -0.07 (inactive) | -0.011 (inactive) | -0.109 (inactive) | -0.005 (inactive) | 0.035 (inactive) | 0 (inactive) | -0.109 (inactive) | 0.033 (inactive) | -0.029 (inactive) | 0.018 (inactive) | -0.185 (inactive) | -0.045 (inactive) | 0.036 (inactive) | 0.036 (inactive) | 0.054 (inactive) | 0.023 (inactive) | -0.076 (inactive) | 0.009 (inactive) |
| WDR62 isoform 4 (UniProt O43379) | -0.193 (inactive) | 0.016 (inactive) | -0.149 (inactive) | -0.041 (inactive) | -0.107 (inactive) | -0.083 (inactive) | 0.009 (inactive) | 0.032 (inactive) | 0.002 (inactive) | 0.024 (inactive) | -0.07 (inactive) | -0.099 (inactive) | -0.052 (inactive) | -0.038 (inactive) | 0 (inactive) | 0.05 (inactive) | 0.054 (inactive) | 0.073 (inactive) | 0.01 (inactive) | -0.07 (inactive) |
| TXNIP (UniProt Q9H3M7) | 0.03 (inactive) | -0.072 (inactive) | 0.018 (inactive) | 0.185 (inactive) | 0.005 (inactive) | -0.264 (inactive) | 0.105 (inactive) | -0.105 (inactive) | 0.199 (inactive) | -0.264 (inactive) | 0.091 (inactive) | -0.024 (inactive) | 0.19 (inactive) | 0.007 (inactive) | -0.009 (inactive) | 0.018 (inactive) | 0.071 (inactive) | 0.115 (inactive) | -0.079 (inactive) | 0.005 (inactive) |
| TRAPPC13 isoform 5 (UniProt A5PLN9) | 0.11 (inactive) | 0.149 (inactive) | -0.019 (inactive) | 0 (inactive) | -0.346 (active) | -0.056 (inactive) | 0.002 (inactive) | -0.112 (inactive) | -0.011 (inactive) | 0.057 (inactive) | -0.01 (inactive) | -0.248 (inactive) | -0.269 (inactive) | -0.148 (inactive) | 0.045 (inactive) | 0.079 (inactive) | 0.136 (inactive) | 0.017 (inactive) | -0.016 (inactive) | -0.13 (inactive) |
| VAMP7 (UniProt P51809) | -0.066 (inactive) | 0.025 (inactive) | -0.034 (inactive) | -0.04 (inactive) | 0.002 (inactive) | 0.023 (inactive) | 0.017 (inactive) | 0.086 (inactive) | -0.04 (inactive) | 0.003 (inactive) | -0.029 (inactive) | 0.001 (inactive) | -0.176 (inactive) | -0.069 (inactive) | 0.009 (inactive) | 0.025 (inactive) | 0.086 (inactive) | 0.027 (inactive) | -0.058 (inactive) | 0.026 (inactive) |
| TRAPPC11 (UniProt Q7Z392) | 0.065 (inactive) | 0.05 (inactive) | -0.098 (inactive) | -0.129 (inactive) | -0.159 (inactive) | 0.01 (inactive) | -0.04 (inactive) | -0.03 (inactive) | -0.06 (inactive) | 0.04 (inactive) | -0.033 (inactive) | -0.11 (inactive) | -0.187 (inactive) | 0.007 (inactive) | 0.011 (inactive) | 0.012 (inactive) | -0.006 (inactive) | 0.044 (inactive) | -0.036 (inactive) | -0.053 (inactive) |
| USP25 isoform 3 (UniProt Q9UHP3) | -0.043 (inactive) | 0.029 (inactive) | -0.021 (inactive) | -0.017 (inactive) | -0.048 (inactive) | 0.018 (inactive) | -0.038 (inactive) | 0.009 (inactive) | -0.024 (inactive) | 0.023 (inactive) | -0.038 (inactive) | -0.027 (inactive) | -0.071 (inactive) | -0.067 (inactive) | 0.001 (inactive) | -0.019 (inactive) | -0.021 (inactive) | 0.051 (inactive) | -0.03 (inactive) | 0.011 (inactive) |
| UBXN10 (UniProt Q96LJ8) | 0.002 (inactive) | -0.266 (inactive) | -0.085 (inactive) | 0.141 (inactive) | -0.032 (inactive) | -0.098 (inactive) | -0.075 (inactive) | 0.021 (inactive) | 0.01 (inactive) | 0.067 (inactive) | 0.062 (inactive) | – | 0.102 (inactive) | -0.426 (active) | -0.069 (inactive) | 0.136 (inactive) | -0.121 (inactive) | -0.006 (inactive) | -0.031 (inactive) | 0.037 (inactive) |
| TMEM8A (UniProt Q9HCN3) | -0.054 (inactive) | 0.096 (inactive) | -0.033 (inactive) | 0.071 (inactive) | -0.409 (inactive) | 0.019 (inactive) | -0.046 (inactive) | 0 (inactive) | 0.047 (inactive) | -0.001 (inactive) | -0.059 (inactive) | – | -0.393 (inactive) | -0.048 (inactive) | -0.485 (inactive) | -0.077 (inactive) | -0.037 (inactive) | 0.053 (inactive) | – | -0.056 (inactive) |
| TMEM41A (UniProt Q96HV5) | -0.037 (inactive) | 0.276 (active) | -0.008 (inactive) | -0.01 (inactive) | 0.054 (inactive) | -0.049 (inactive) | – | 0.082 (inactive) | 0.026 (inactive) | 0.062 (inactive) | -0.005 (inactive) | -0.053 (inactive) | 0.002 (inactive) | -0.066 (inactive) | -0.027 (inactive) | 0.09 (inactive) | 0.04 (inactive) | -0.015 (inactive) | -0.018 (inactive) | -0.059 (inactive) |
| TRIM4 (UniProt Q9C037) | 0.039 (inactive) | -0.015 (inactive) | 0.111 (inactive) | 0.101 (inactive) | – | 0.058 (inactive) | 0.042 (inactive) | -0.138 (inactive) | -0.014 (inactive) | 0.033 (inactive) | -0.04 (inactive) | 0.007 (inactive) | 0.082 (inactive) | -0.294 (inactive) | 0.03 (inactive) | -0.03 (inactive) | -0.006 (inactive) | 0.042 (inactive) | -0.051 (inactive) | -0.049 (inactive) |
| VPS16 (UniProt Q9H269) | 0.041 (inactive) | 0.178 (inactive) | -0.038 (inactive) | -0.071 (inactive) | -0.14 (inactive) | -0.022 (inactive) | -0.039 (inactive) | 0.04 (inactive) | -0.078 (inactive) | 0.083 (inactive) | 0.041 (inactive) | -0.156 (inactive) | -0.211 (inactive) | 0.007 (inactive) | 0.084 (inactive) | 0.16 (inactive) | 0.189 (inactive) | 0.009 (inactive) | 0.122 (inactive) | 0 (inactive) |
| TRABD (UniProt Q9H4I3) | 0.202 (inactive) | -0.038 (inactive) | 0.185 (inactive) | 0.02 (inactive) | – | -0.093 (inactive) | 0.145 (inactive) | -0.013 (inactive) | 0.012 (inactive) | -0.032 (inactive) | 0.008 (inactive) | -0.006 (inactive) | 0.1 (inactive) | 0.157 (inactive) | -0.022 (inactive) | 0.009 (inactive) | -0.014 (inactive) | 0.188 (inactive) | 0.055 (inactive) | -0.026 (inactive) |
